Shown are actives, neighbours in structure and some others; about 13% of the full set was active somewhere.
USP8 block: blocks human USP8 ubiquitin-rhodamine cleavage; inhibition, % at 20 µM; purified USP8, Ub-rhodamine cleavage fluorescence, 30 min; P40818; AID 1645853; 47,000 tested, 4.2% active
USP17 inh: human USP17-like deubiquitinase inhibition. A8MUK1. purified USP17, Ub-rhodamine cleavage fluorescence, 3 h. inhibition, % at 50 µM. 47,000 tested, 6.5% active
USP7 inh: inhibitors of human USP7 deubiquitinase | AID 1645854 | 47,000 tested, 0.3% active | Q93009 | purified USP7, Ub-rhodamine cleavage fluorescence | inhibition, % at 20 µM
USP30 inh: human USP30 deubiquitinase inhibition; Q70CQ3; purified USP30, Ub-rhodamine cleavage fluorescence; inhibition, % at 25 µM; 47,000 tested, 5.3% active; AID 1645860
Target sequence (Q70CQ3 whole entry, looked up): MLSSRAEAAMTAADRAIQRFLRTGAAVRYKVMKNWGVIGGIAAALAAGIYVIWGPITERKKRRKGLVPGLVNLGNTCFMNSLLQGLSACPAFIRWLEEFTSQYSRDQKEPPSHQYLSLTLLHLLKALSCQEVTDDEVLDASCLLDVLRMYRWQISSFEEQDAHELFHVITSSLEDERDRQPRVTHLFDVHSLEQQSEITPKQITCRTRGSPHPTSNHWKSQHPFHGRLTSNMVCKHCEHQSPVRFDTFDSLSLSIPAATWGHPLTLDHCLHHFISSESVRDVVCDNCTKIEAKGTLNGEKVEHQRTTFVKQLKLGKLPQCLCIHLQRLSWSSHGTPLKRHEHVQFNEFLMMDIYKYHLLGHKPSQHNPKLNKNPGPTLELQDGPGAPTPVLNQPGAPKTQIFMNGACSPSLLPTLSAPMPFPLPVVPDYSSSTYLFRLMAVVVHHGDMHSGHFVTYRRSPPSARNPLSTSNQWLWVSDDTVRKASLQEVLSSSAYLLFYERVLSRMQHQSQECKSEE
USP10 inh: blocks human USP10 ubiquitin-rhodamine cleavage; Q14694; purified USP10, Ub-rhodamine fluorescence, 60 min; inhibition, % at 20 µM; 47,000 tested, 1.1% active
USP28 inh: blocks human USP28 ubiquitin-rhodamine cleavage | Q96RU2 | purified USP28, Ub-rhodamine cleavage fluorescence, 30 min | inhibition, % at 25 µM | 47,000 tested, 3% active
Numbers stand for hits. Rule as the data show it: active = inhibition above about 30%; inactive = the rest.

CC(=O)N1CCn2c(c(C(=O)Nc3cccc(F)c3)c3cccnc32)C1 was read as USP8 block inactive, USP17 inh inactive, USP7 inh inactive, USP30 inh inactive, USP10 inh inactive and USP28 inh inactive.
Cc1ccc(NC(=O)Cn2c(C)cc(-c3nc(C4CC4)no3)c2C)c(F)c1 was read as USP8 block inactive, USP17 inh inactive, USP7 inh inactive, USP30 inh inactive, USP10 inh inactive and USP28 inh inactive.
`O=C(NCc1ccccn1)c1cn(-c2ccc(Cl)cc2)nn1` gave USP8 block inactive, USP17 inh inactive, USP7 inh inactive, USP30 inh inactive, USP10 inh inactive and USP28 inh inactive.
`O=c1c2c(-c3ccccc3)csc2ncn1Cc1ccc2c(c1)OCO2` gave USP8 block inactive, USP17 inh inactive, USP7 inh inactive, USP30 inh inactive, USP10 inh inactive and USP28 inh 39.8.
`CNC(=O)c1cnn2c(C3CCCCN3C(=O)c3cccc(F)c3)ccnc12` (centres undefined) gave USP8 block inactive, USP17 inh inactive, USP7 inh inactive, USP30 inh inactive, USP10 inh inactive and USP28 inh inactive.
Screening Cn1c(-c2nnc(SCC(=O)Nc3ccccc3F)o2)cc2ccccc21 returned USP8 block inactive, USP17 inh 43, USP7 inh inactive, USP30 inh 82, USP10 inh inactive and USP28 inh 41.
`COc1ccc(C2NC(=O)NC(C)=C2C(=O)OCC2CCCCC2)cc1OC` (centres undefined) gave USP8 block inactive, USP17 inh inactive, USP7 inh inactive, USP30 inh inactive, USP10 inh inactive and USP28 inh inactive.
`O=c1[nH]c(C2CCN(S(=O)(=O)c3ccc(S(=O)(=O)NC4CC4)cc3)CC2)nc2c1nnn2Cc1cccc(Cl)c1` gave USP8 block inactive, USP17 inh inactive, USP7 inh inactive, USP30 inh 42, USP10 inh 32 and USP28 inh 38.
Cc1cc(C(=O)N2CC(C(=O)Nc3cc(C(F)(F)F)ccc3Cl)C2)no1 was read as USP8 block inactive, USP17 inh 41, USP7 inh inactive, USP30 inh 70, USP10 inh inactive and USP28 inh inactive.
`CCC(=O)Nc1ccc(-n2cnc(C(=O)NC3CC3)c2)nc1` gave USP8 block inactive, USP17 inh inactive, USP7 inh inactive, USP30 inh inactive, USP10 inh inactive and USP28 inh inactive.
For Cc1ccc(Nc2nc(NCc3ccco3)c3ccccc3n2)cc1 the results were USP8 block 31.2, USP17 inh 82.5, USP7 inh inactive, USP30 inh 60.0, USP10 inh inactive and USP28 inh 66.5.
`COc1ccc(CNc2nc3cc(C)ccc3cc2-c2noc(C)n2)cc1` gave USP8 block inactive, USP7 inh inactive, USP30 inh inactive, USP10 inh inactive and USP28 inh inactive.
`Cc1ccn(-c2ccc(N3CCN(C(=O)c4cccc5ccccc45)CC3)nn2)n1` gave USP8 block inactive, USP7 inh inactive, USP30 inh inactive, USP10 inh inactive and USP28 inh inactive.
`O=C(/C=C/C=C/C=C/C1CCCCC1)NC1=C[C@@](O)(/C=C/C=C/C=C/C(=O)NC2=C(O)CCC2=O)[C@@H]2O[C@@H]2C1=O` gave USP8 block inactive, USP17 inh 68, USP7 inh 45, USP30 inh inactive, USP10 inh inactive and USP28 inh 75.
CC(NC(=O)COc1ccccc1)c1nc(-c2ccc(Cl)cc2)no1 (centres undefined) was read as USP8 block inactive, USP17 inh inactive, USP7 inh inactive, USP30 inh inactive, USP10 inh inactive and USP28 inh inactive.
Screening COc1ccccc1-c1cc(CNCCN)n(Cc2ccc3ccccc3c2)n1 returned USP8 block inactive, USP17 inh inactive, USP7 inh inactive, USP30 inh 44.5, USP10 inh inactive and USP28 inh 30.4.
Screening O=c1ccc(-c2nc(-c3cnccn3)no2)cn1Cc1noc(-c2ccccc2)n1 returned USP8 block inactive, USP17 inh inactive, USP7 inh inactive, USP30 inh inactive, USP10 inh inactive and USP28 inh inactive.
`CCN(C(=O)c1cc2c(Cl)nc3ccccc3c2s1)c1ccccc1F` gave USP8 block inactive, USP17 inh inactive, USP7 inh inactive, USP30 inh 71.2, USP10 inh inactive and USP28 inh inactive.
Screening CC(=O)C1=C(C)Nc2nc3ccccc3n2C1c1cccs1 (centres undefined) returned USP8 block inactive, USP17 inh 37.5, USP7 inh inactive, USP30 inh 49.4, USP10 inh inactive and USP28 inh inactive.
COc1ccc2nc(N3CC(C(=O)N4CCC5(CC4)OCCO5)C3)sc2c1 was read as USP8 block inactive, USP17 inh inactive, USP7 inh inactive, USP30 inh inactive, USP10 inh inactive and USP28 inh inactive.
Screening Cc1ccc2oc(SCC(=O)Nc3ccc4c(c3)OCO4)nc2n1 returned USP8 block inactive, USP17 inh inactive, USP7 inh inactive, USP30 inh inactive, USP10 inh inactive and USP28 inh inactive.
Screening CC(C)=CCc1c(O)cc2c(c1C)OC(=O)c1c(C)c(Cl)c(O)c(CO)c1O2 returned USP8 block inactive, USP17 inh 37.3, USP7 inh inactive, USP30 inh 38.7, USP10 inh 47.9 and USP28 inh 48.5.
Cc1ccc(NC(=O)C(C)Nc2nc(Nc3ccccc3)nc(Nc3ccccc3)n2)cc1 (centres undefined) was read as USP8 block inactive, USP17 inh inactive, USP7 inh inactive, USP30 inh 45, USP10 inh inactive and USP28 inh inactive.
O=C(NC1CCCCC1)C1CC(=O)N(c2cccc(-c3noc(-c4cccs4)n3)c2)C1 (centres undefined) was read as USP8 block inactive, USP17 inh 39, USP7 inh inactive and USP10 inh inactive.
For c1nc(Nc2ccc3c(c2)CCC3)c2c3c(sc2n1)CCC3 the results were USP8 block inactive, USP17 inh inactive, USP7 inh inactive, USP30 inh inactive, USP10 inh inactive and USP28 inh inactive.
Screening Cc1cccc(Nc2nc3c(S(=O)(=O)c4ccc(C(C)(C)C)cc4)nnn3c3ccccc23)c1C returned USP8 block inactive, USP17 inh inactive, USP7 inh inactive, USP30 inh inactive, USP10 inh inactive and USP28 inh inactive.
Screening COc1cc(C(=O)N(Cc2cc(=O)[nH]c3ccccc23)C(C)C)cc(OC)c1OC returned USP8 block inactive, USP17 inh inactive, USP7 inh inactive, USP30 inh 30.6, USP10 inh inactive and USP28 inh inactive.

Screening results (PubChem BioAssay)
